PubChem BioAssay (EPA / NIEHS)
Results filed as inconclusive are left out. Calls of active or inactive are those of the source. The calls were made as follows: active = hit-call score of the fitted dose curve at least 0.9, where 1 is the maximum; inconclusive = response in the unintended direction; inactive = score below 0.9.

target: Estrogen receptor beta (Homo sapiens) (UniProt Q92731); assay: OT_ER_ERbERb_0480: Odyssey Thera (OT) 8-hour HEK293T Protein-Complementation Assay for Estrogen Receptor-beta/-beta Homodimer (AID 2283357)
Experimental: OT_ER_ERbERb_0480 is a cell-based assay that uses HEK293T, a human kidney cell line, with measurements taken at 8 hours after chemical dosing in a 384-well plate.OT_ER_ERbERb_0480 is one of one assay component(s) measured or calculated from the OT_ER_ERbERb_0480 assay. It is designed to make measurements of protein fragment complementation, a form of binding reporter, as detected with fluorescence intensity signals by Protein-fragment Complementation technology.Data from the assay component OT_ER_ERbERb_0480 was analyzed into 1 assay endpoint. This assay endpoint, OT_ER_ERbERb_0480, was analyzed in the positive analysis fitting direction relative to DMSO as the negative control and baseline of activity. Using a type of binding reporter, measures of receptor for gain-of-signal activity can be used to understand the binding at the pathway-level as they relate to the gene ESR2. Furthermore, this assay endpoint can be referred to as a primary readout, because the performed assay has only produced 1 assay endpoint. To generalize the intended target to other relatable targets, this assay endpoint is annotated to the nuclear receptor intended target family, where the subfamily is steroidal.
Protein-fragment complementation assay, or PCA, is a method for the identification and quantification of protein-protein interactions. In the PCA, the proteins of interest ("bait" and "prey") are each covalently linked to fragments of a third protein (e.g. DHFR, which acts as a "reporter"). Interaction between the bait and the prey proteins brings the fragments of the reporter protein in close proximity to allow them to form a functional reporter protein whose activity can be measured. The OT ER beta / ER beta assay is a homodimer PCA of the ligand binding domain (LBD; amino acids 310-547) of human ER beta stably expressed in HEK293T cells. […] Cells are fixed in 4 percent formaldehyde and stained with Draq5 (BioStatus) to identify cells prior to signal detection. Fluorescent signal in the basal state of the assay is very low and is primarily punctuate and cytoplasmic. Modulation of this assay is quantified as an increase in mean fluorescence intensity in the nucleus (for agonists) or in the nucleus and cytoplasm (antagonists) relative to vehicle controls, and can be quantified on a high content imaging device or a laser scanning cytometer. The latter instrument is favored for this assay because of the rapid mode of data acquisition, the ability to acquire data from the entire cell population in a well (as opposed to a fraction of the well on the high content devices) and the larger dynamic range typically achieved with this instrument. To assess sensitivity of the ER beta/ER beta LBD assay to ligand, cells were treated with the ER agonist 17- beta-estradiol (E2) in 10-point concentration- response format for 8 hours and monitored response on a laser scanning plate cytometer (Acumen eX3; TTP Lab Tech).

Chain of Estrogen receptor beta (Homo sapiens) (Q92731 whole entry, looked up, the tested form may be a part): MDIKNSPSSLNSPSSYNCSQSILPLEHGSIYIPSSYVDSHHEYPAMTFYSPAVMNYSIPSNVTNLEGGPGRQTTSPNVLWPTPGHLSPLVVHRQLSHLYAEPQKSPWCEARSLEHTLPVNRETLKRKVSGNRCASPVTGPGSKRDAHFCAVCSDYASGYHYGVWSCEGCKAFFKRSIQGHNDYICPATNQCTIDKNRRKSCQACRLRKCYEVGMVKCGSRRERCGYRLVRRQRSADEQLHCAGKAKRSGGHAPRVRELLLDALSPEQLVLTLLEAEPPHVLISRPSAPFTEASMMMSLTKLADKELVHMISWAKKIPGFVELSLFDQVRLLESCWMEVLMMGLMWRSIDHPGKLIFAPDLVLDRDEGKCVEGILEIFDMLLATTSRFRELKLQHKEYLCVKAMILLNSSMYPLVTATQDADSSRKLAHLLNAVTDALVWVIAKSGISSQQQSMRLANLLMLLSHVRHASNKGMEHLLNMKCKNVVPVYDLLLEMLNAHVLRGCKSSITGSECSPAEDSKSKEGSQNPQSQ

With `CCCCCCCCCCCCN(C)C` as the molecule, how does the AC50 read?
Its AC50 is 76.5 µM (active).

How did the outcome turn out when `CC(=Cc1ccccc1)[N+](=O)[O-]` was run?
The outcome was “inactive”.

With `Cc1cc(C)cc(C)c1` as the molecule, how does the outcome read?
Its outcome is “inactive”.

How did the outcome turn out when `COCCl` was run?
Its outcome is “inactive”.

Which outcome does the source give for `C=CC(Cl)CCl` (configuration not stated) here?
The outcome was “inactive”.

For `CNC(=O)O/N=C/C(C)(C)S(C)(=O)=O`, which outcome is on record?
Its outcome is “inactive”.

With `CN(N=O)C(N)=O` as the molecule, how does the outcome read?
Its outcome is “inactive”.

`N#CCC#N` was tested. Which outcome did it give?
The outcome was “inactive”.

With `CCC[CH2][Sn]([CH2]CCC)([CH2]CCC)[CH2]CCC` as the molecule, how does the outcome read?
The outcome was “inactive”.

`Oc1c(Br)cc(Br)cc1Br` was tested. Which outcome did it give?
The outcome was “inactive”.

With `Cc1cc(Cl)ccc1OC(C)C(=O)O` (configuration not stated) as the molecule, how does the outcome read?
Its outcome is “inactive”.

Which AC50 does the source give for `Oc1cc(Cl)c(Cl)cc1Cl` here?
Its AC50 is 43.8 µM (active).

For `CCCSP(=S)(OCC)Oc1ccc(SC)cc1` (configuration not stated), which outcome is on record?
Its outcome is “inactive”.

How did the AC50 turn out when `Cc1cc(Cl)ccc1O` was run?
The AC50 was 66.5 µM (active).

`CC(C)N(C(=O)CCl)c1ccccc1` was tested. Which outcome did it give?
The outcome was “inactive”.

How did the outcome turn out when `CC(C)=CC1C(C(=O)OCc2cccc(Oc3ccccc3)c2)C1(C)C` (configuration not stated) was run?
Its outcome is “inactive”.

For `O=[N+]([O-])c1ccccc1O`, which outcome is on record?
The outcome was “inactive”.

`CC(C)(C)c1ccccc1O` was tested. Which AC50 did it give?
Its AC50 is 50 µM (active).

With `Nc1ccc(N)cc1` as the molecule, how does the outcome read?
The outcome was “inactive”.

With `CC1(C)[C@H](C(=O)O[C@H](C#N)c2cccc(Oc3ccccc3)c2)[C@@H]1/C=C(\Cl)C(F)(F)F` as the molecule, how does the outcome read?
The outcome was “inactive”.

How did the outcome turn out when `O=C(N[C@H]1CN2CCC1CC2)c1ccc2c(c1)OCCO2` was run?
The outcome was “inactive”.

For `COC(=O)Nc1cccc(OC(=O)Nc2cccc(C)c2)c1`, which outcome is on record?
Its outcome is “inactive”.

How did the outcome turn out when `COc1nn(C(=O)NS(=O)(=O)c2ccccc2OC(F)(F)F)c(=O)n1C` was run?
Its outcome is “inactive”.

`Oc1c(Cl)cc(Cl)cc1Cl` was tested. Which outcome did it give?
The outcome was “inactive”.

For `O=C(CBr)c1ccc(O)cc1`, which outcome is on record?
Its outcome is “inactive”.

With `O=S1(=O)OC(c2cc(Br)c(O)c(Br)c2)(c2cc(Br)c(O)c(Br)c2)c2ccccc21` as the molecule, how does the AC50 read?
Its AC50 is 46.5 µM (active).

For `CC(O)(CS(=O)(=O)c1ccc(F)cc1)C(=O)Nc1ccc(C#N)c(C(F)(F)F)c1` (configuration not stated), which outcome is on record?
Its outcome is “inactive”.

Which outcome does the source give for `CCC[CH2][Sn]([Cl])([Cl])[CH2]CCC` here?
The outcome was “inactive”.

With `O=CCCl` as the molecule, how does the outcome read?
Its outcome is “inactive”.

Which AC50 does the source give for `CCOCn1c(-c2ccc(Cl)cc2)c(C#N)c(Br)c1C(F)(F)F` here?
Its AC50 is 17.3 µM (active).

`Clc1cccc(Cl)c1` was tested. Which outcome did it give?
Its outcome is “inactive”.

How did the outcome turn out when `CCOc1ccc(N)cc1` was run?
Its outcome is “inactive”.

With `Nc1ncn[nH]1` as the molecule, how does the outcome read?
Its outcome is “inactive”.

Which outcome does the source give for `N#Cc1cccnc1` here?
The outcome was “inactive”.

`O=C(NC(=O)c1c(F)cccc1F)Nc1cc(Cl)c(OC(F)(F)C(F)C(F)(F)F)cc1Cl` (configuration not stated) was tested. Which outcome did it give?
Its outcome is “inactive”.

Which outcome does the source give for `Cc1cc(Cl)ccc1OCCCC(=O)O` here?
Its outcome is “inactive”.

For `CCOP(=S)(OCC)O/N=C(\C#N)c1ccccc1`, which AC50 is on record?
The AC50 was 26.9 µM (active).
